From PubChem BioAssay
Rows were chosen to be rich in hits. Some 7.4% of all compounds tested hit in one or more screens of this group.
SMN2 splice up – qHTS Assay for Enhancers of SMN2 Splice Variant Expression | HEK293 SMN2-luciferase splicing reporter, luminescence, 30-36 h | Potency, µM (doses to about 46.1 µM), actives largely listed as activators | 210,000 compounds, 2.8% hits; also: nearly all actives have a fitted effect of over 55% in size
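HEK293 cells carry an SMN2 […]–luciferase reporter in which exon 7 inclusion puts luciferase in frame. Cells were plated 10-12 h before compound addition, then incubated 30-36 h at 37C. ONE-Glo luminescence was read; sodium butyrate at 4.5 mM final served as control.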
FLuc counter – qHTS profiling assay for firefly luciferase inhibitor/activator using purifed enzyme and Km concentrations of substrates (counterscreen for miR-21 project) | purified FLuc, Km substrates, luminescence inhibition | Luciferin 4-monooxygenase (Photinus pyralis), P08659 | 360,000 compounds, 6.9% hits | Potency, µM (series often up to 57.5 µM), usual class: inhibitors; also: nearly all actives have a fitted effect of over 55% in size
Target sequence (P08659 whole entry, looked up): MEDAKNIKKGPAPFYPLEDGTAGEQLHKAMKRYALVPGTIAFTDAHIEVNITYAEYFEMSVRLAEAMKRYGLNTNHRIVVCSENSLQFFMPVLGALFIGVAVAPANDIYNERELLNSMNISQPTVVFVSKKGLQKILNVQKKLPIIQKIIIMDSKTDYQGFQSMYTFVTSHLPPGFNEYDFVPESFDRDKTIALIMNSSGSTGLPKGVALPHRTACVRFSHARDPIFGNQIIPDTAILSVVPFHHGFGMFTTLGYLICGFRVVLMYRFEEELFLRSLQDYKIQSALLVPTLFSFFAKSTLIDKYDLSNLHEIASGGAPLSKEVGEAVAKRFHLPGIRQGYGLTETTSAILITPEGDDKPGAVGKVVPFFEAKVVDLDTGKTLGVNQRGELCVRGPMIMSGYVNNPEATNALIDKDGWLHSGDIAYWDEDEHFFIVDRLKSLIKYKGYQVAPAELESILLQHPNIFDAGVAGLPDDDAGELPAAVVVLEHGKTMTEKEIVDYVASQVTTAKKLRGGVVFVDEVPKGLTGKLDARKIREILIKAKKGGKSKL
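Purified P. pyralis luciferase (10nM final) with 10uM D-luciferin and 10uM ATP (Km levels) in 50mM Tris acetate pH 7.5, 10mM Mg acetate, 0.01% Tween-20, 0.05% BSA; qHTS 6-point titration, ~60 µM downward; luminescence read.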
Rab9 prom act – qHTS Assay for Rab9 Promoter Activators; Huh7 Rab9 promoter-luciferase reporter, luminescence, 24 h; Potency, µM (series often up to 9.22 µM), most hits filed as activators; 320,000 compounds, 2.8% hits; AID 485297, 2010; also: nearly all actives have a fitted effect of over 60% in size
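Stable Rab9-luc Huh7, 1500 cells/well, 2 h settle; cmpd in DMSO, 24 h, 37 °C/5% CO2; luciferase reagent 10 min RT; luminescence.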
ELG1 genotox – qHTS screen for small molecules that induce genotoxicity in human embryonic kidney (HEK293T) cells expressing luciferase-tagged ELG1 | HEK293T ELG1-luciferase reporter, luminescence, 16 h | Potency, µM (doses to about 46 µM), actives largely listed as activators | 330,000 compounds, 1.3% hits | AID 504466, 2011; also: nearly all actives have a fitted effect of over 60% in size
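Luminescence read-out: rising ELG1-luciferase signal, reflecting elevated ELG1 protein under genetic stress, flags genotoxic compounds. Cells were treated for 16 hr at 37 °C before ONE-Glo detection.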
NPC1 prom act – qHTS Assay for NPC1 Promoter Activators. Huh7 NPC1 promoter luciferase reporter, 24 h. 320,000 compounds, 2.4% hits. Potency, µM (top dose mostly 9.22 µM), hits mostly activators; also: nearly all actives have a fitted effect of over 60% in size
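In 1536-well qHTS, Huh7 cells harboring an NPC1 promoter–luciferase construct received compound for 24 h; activation was quantified by luminescence following luciferase reagent addition.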
Hits are given with their value; – = inactive; ? = inconclusive; · = no result given; ! = a repeat was not active; [ ] = another dose, or the depositor's remark. Calls follow the shape of the dose curve; as a rule, active = well fitted curve in the direction sought with a large enough effect; inconclusive = small, poorly fitted or top-dose-only effect, or another doubt; inactive = no such curve, though single readings can be large; an effect the other way counts as inactive or inconclusive.

SMILES	SMN2 splice up	FLuc counter	Rab9 prom act	ELG1 genotox	NPC1 prom act
COc1ccc(-c2cc(C(=O)NC(Cc3cc4ccccc4[nH]3)C(=O)O)c(C)o2)cc1OC (centres undefined)	·	?	?	–	–
CCN(CC)C(=O)C1CCCc2c1[nH]c1ccc(Cl)cc21 (centres undefined)	3.5µM	–	–	–	–
Oc1ccc(/C=N/NC(=S)Nc2cccnc2)cc1O	?	?	–	–	–
O=C(Cn1cnc([N+](=O)[O-])n1)c1ccc(O)c(O)c1	·	–	–	–	–
COc1ccc(-c2nn(-c3ccccc3)cc2/C=N/NC(N)=S)cc1OC	–	5.4µM	–	–	–
CCCCC1CCC(CCCC(C)CCC(=O)O)CC1 (centres undefined)	–	27µM	·	·	·
CC1=NN(c2ccccc2)C(=O)/C1=C\c1cc(C)n(C)c1C	·	7.6µM	–	–	–
Cc1cccc(NS(=O)(=O)c2ccc(C)c(C(=O)NCc3ccccn3)c2)c1	·	–	–	–	–
O=C(NC(=S)NCC1COc2ccccc2O1)c1ccccc1 (centres undefined)	–	?	–	–	–
Cc1cc(C(=O)COC(=O)CN(C)S(=O)(=O)c2ccc(Cl)cc2)c(C)n1CC1CCCO1 (centres undefined)	–	19µM	–	–	–
CCCC/C=C/C(NC(=O)C(C)(C)C)c1ccccc1 (centres undefined)	–	·	·	·	·
COc1cccc(C(=O)NCCOc2cc(C)cc(C)c2)c1	–	?	–	–	–
CCOC(=O)/C=C/C(=O)OCC(=O)N1CCN(C(=O)c2ccco2)CC1	·	–	–	–	–
Cc1cc(C(=O)CSc2nn(-c3ccccc3)c(=S)s2)c(C)n1Cc1ccco1	–	–	–	–	–
COc1ccccc1C(C)NCC(=O)Nc1ccccc1C(F)(F)F (centres undefined)	4.5µM	–	–	–	–
COc1ccc(-c2c(C)c3cc(OC(=O)N4CCOCC4)ccc3oc2=O)cc1OC	·	–	·	·	·
CC#CCN1c2ccccc2[C@]23C[C@@H](C(=O)OC)N(S(=O)(=O)c4ccc([N+](=O)[O-])cc4)C2=NC(C(=O)OC)=C(C(=O)OC)[C@H]13	–[9.22 µM]	·	·	·	·
c1ccc2sc(NCC3CCCO3)nc2c1 (centres undefined)	10µM	21µM	1.4µM	?	2.2µM
Clc1ccccc1OCCCOc1cccc2cccnc12	·	7.6µM	?	?	?
COc1cc(/C=C2\SC(=S)N(NC(=O)c3ccncc3)C2=O)ccc1O	·	17µM	–	–	–
CSc1ncc(Cl)c(C(=O)Nc2c(C(=O)c3ccc(C)c(F)c3)oc3ccccc23)n1	–	–	·	·	·
O=C(CCNc1ccccc1)c1ccc2c(c1)OCO2	–	4.8µM	2.5µM	?	2.2µM
CC(C)(C)c1nc(-c2ccccc2)nc2c1OCCC2	·	–	–	–	–
CN(Cc1nccn1C)C(=O)c1ccc2nc(Cc3ccccc3F)oc2c1	·	13µM	?	?	–
COc1cc([N+](=O)[O-])cc(/C=N/NC(=O)CC#N)c1O	–	?	–	–	–
SMILES	SMN2 splice up	FLuc counter	Rab9 prom act	ELG1 genotox	NPC1 prom act
CCN(CC)CCOc1c(Br)ccc2c1sc1nc3n(c(=O)c12)CCC3	–	–	–	?	–
CCOC(=O)C(Cc1c[nH]c2ccccc12)NC(=O)c1ccccc1Br (centres undefined)	·	0.675µM	–	?	–
O=C(OCCc1cc2ccccc2c(=O)o1)c1ccco1	·	5.4µM	–	–	–
COc1ccc(-c2csc(-c3ccccc3)n2)c(OC)c1	11µM	3.4µM	?	4.6µM	?
Nc1c(C(=O)N2CCCC2)sc2nc3c(cc12)CCCCCC3	14.1µM	?	3.98µM	–	3.16µM
COc1cccc(C(=O)OCC(=O)c2c[nH]c3ccccc23)c1O	–	19µM	–	?	–
COc1ccc(/C=N/NC(=O)CCC(=O)Nc2ccccc2)cc1OC	–	–	–	–	–
O=C(Nc1ccccc1C(=O)O)c1ccc(NC(=O)C2CC2)cc1	·	–	–	–	–
Cc1cc(NC(=O)CSCC(=O)Nc2ccccc2N2CCCCC2)no1	·	–	–	–	–
CCC1CN(C(=O)N2CCC(C(=O)Nc3ccccc3F)CC2)c2ccccc2O1 (centres undefined)	·	11µM!	–	–	–
O=C(Cl)c1cccc([N+](=O)[O-])c1	–	·	·	·	·
CC(O)c1cccc(NC(=O)CCCc2ccccc2)c1 (centres undefined)	·	–	–	–	–
O=C(CSc1nnc(-c2ccccc2)o1)N1CCCCC1	·	15.1µM	2.51µM	?	2.82µM
COc1ccc(C2(C(=O)c3ccccc3)C(=O)c3ccccc3C2=O)cc1	·	4.8µM	?	?	2µM
CC(=O)c1cccc(NS(=O)(=O)c2c(C(=O)N3CCOCC3)c(C)n(C)c2C)c1	·	–	–	–[9.26 µM]	–
O=C(NC(=S)N(CCO)Cc1ccccc1)c1ccc(F)cc1Cl	·	–	–[1.84 µM]	–	–
Cc1cc2oc(=O)c(CC(=O)NCCCN(C)C)c(C)c2c2occ(C(C)(C)C)c12	·	?	–	–	–
Cc1ccccc1NCc1nc2ccccc2n1C	·	4.3µM	2µM	4.1µM	1.4µM
Cn1ccnc1SCC(=O)N1CCc2ccccc21	·	15µM	2.8µM	?	2.2µM
O=C(Nc1ccccn1)c1ccc2nc(-c3ccccc3)c(-c3ccccc3)nc2c1	?	–	–	–	–
CC(Sc1nnc(Nc2ccccc2)s1)C(=O)Nc1nc(-c2ccccc2)cs1 (centres undefined)	4µM	–	–	–	–
O=C(Nc1ccccc1)/C(=C1\CCCN1)[N+](=O)[O-]	–	–	–	–	–
CCOc1cccc(/C=C/c2ccc3cccc(O)c3n2)c1O	·	5.36µM	?	23.1µM	?
CCn1cc(C(=O)Nc2ccccc2C(=O)OC)c(=O)c2ccc(C)nc21	11µM	3.4µM	1.1µM	?	0.56µM
CCOc1ccccc1/C=N/Nc1ccccc1[N+](=O)[O-]	·	?	3.55µM	–	?
SMILES	SMN2 splice up	FLuc counter	Rab9 prom act	ELG1 genotox	NPC1 prom act
CCOC(=O)[C@H]1[C@H]2COc3ccc(C)cc3[C@@H]2N2C(=O)[C@@H](C)NC(=O)[C@@]12C	·	–	–	–	–
C/C(=N\NC(=O)COc1ccc(C(C)(C)C)cc1)c1ccc2c(c1)OCCO2	–	19µM	–	–	–
COc1ccc2nc(NC(=O)Cc3cccs3)sc2c1	–	12µM	2.8µM	6.5µM	2.8µM
COc1cccc(/C=N/Nc2nc(C)cc(=O)[nH]2)c1OC	·	?	–	–	–
O=C(NCc1ccc(Cl)cc1)c1ccc2nc[nH]c2c1	–	–	–	–	–
CCn1c(=O)c2sccc2n2c(CCC(=O)N3CCN(c4ccc(C(C)=O)cc4)CC3)nnc12	–	–	·	·	·
COc1ccc(/C=N/NC(=O)c2ccccc2Cl)cc1CSc1nc2ccccc2s1	–	–	–	?	–
COc1ccccc1NC(=O)Nc1nc(CC(=O)NCc2ccc(F)cc2)cs1	·	?	–	–	–
Cc1ccc(S(=O)(=O)CCC(=O)OC2CC(C)OC2=O)cc1 (centres undefined)	·	·	·	–	·
CCc1ccc(NC(=O)c2ccc3c(=O)n4c(nc3c2)CCCCC4)cc1	·	17µM	–	–	–
Cc1cc(/C=N/NC(=O)c2nn(C)cc2Cl)c(C)n1-c1cccc(Br)c1	–	24µM	–	–	–
